Experimental data reported in PubChem BioAssay AID1159580 (chemical genetic matrix, 2015).
The whole screen tested about 5,500 compounds, of which about 2,000 (36%) were called active. Roughly 18% stayed inconclusive and do not appear here. Rule as the data show it: active = normalized growth mostly below about 0.91 (no sharp cut-off); inconclusive = no clear call, values can overlap the other calls; inactive = mostly above about 0.92. The list shows a part of the results.

Assay: chemical genetic growth profiling, strain panel (AID 1159580);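 also: tested at 20 µM; growth read once vehicle control cultures reached saturation at 30 °C; 1 = growth at the plate median or of vehicle wells; lower values mean less growth of the strain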
Details: S. cerevisiae deletion strains, growth OD
[1] = locus YDR150W, strain NUM1, hits give low values
[2] = locus YGR078C, strain PAC10, hits give low values
[3] = locus YJR075W, strain HOC1, hits give low values
[4] = locus YMR263W, strain SAP30, hits give low values

Measured: normalized growth

OC[C@H]1O[C@@H](n2cnc3c(NCCc4ccccc4)ncnc32)C(O)[C@H]1O (some centres undefined)
inactive: locus YAL040C, strain CLN3, hits give low values 0.979 | locus YCL061C, strain MRC1 (second series), hits give low values 0.999 | [1] 0.993 | locus YDR363W, strain ESC2, hits give low values 0.954 | locus YER002W, strain NOP16, hits give low values 1.02 | [2] 0.996 | [3] 0.993 | [4] 0.998 | locus YMR307W, strain GAS1, hits give low values 0.997 | locus YNL128W, strain TEP1, hits give low values 0.989 | locus YNL175C, strain NOP13, hits give low values 0.991 | locus YNL197C, strain WHI3, hits give low values 0.991 | locus YNL224C, strain SQS1, hits give low values 1.01 | locus YOR083W, strain WHI5 (second series), hits give low values 0.997

Cc1cc(C)c(I)c(C)c1
inactive: locus YAL013W, strain DEP1, hits give low values 1 | locus YBR229C, strain ROT2, hits give low values 1.02 | locus YDL101C, strain DUN1, hits give low values 0.987 | [1] 0.984 | locus YEL061C, strain CIN8, hits give low values 1.05 | [2] 0.995 | locus YHR030C, strain SLT2, hits give low values 1.12 | locus YHR087W, strain rtc3, hits give low values 1.09 | locus YJR043C, strain POL32, hits give low values 1.01 | [3] 1.02 | locus YKL190W, strain CNB1, hits give low values 0.99 | locus YLR039C, strain RIC1, hits give low values 1.05 | locus YLR058C, strain SHM2 (second series), hits give low values 1.02 | locus YLR085C, strain ARP6, hits give low values 1.01 | locus YLR262C, strain YPT6, hits give low values 1.05 | locus YML094W, strain GIM5, hits give low values 1.02 | locus YMR219W, strain ESC1, hits give low values 1.01 | [4] 1.02 | locus YNL153C, strain GIM3, hits give low values 0.999 | locus YNL298W, strain CLA4 (second series), hits give low values 1.04 | locus YNL322C, strain KRE1, hits give low values 1 | locus YNR030W, strain Alg12, hits give low values 1.03 | locus YPL055C, strain LGE1, hits give low values 1.02 | locus YPL241C, strain CIN2, hits give low values 1.02 | locus YPR135W, strain CTF4, hits give low values 0.963
